Compounds without any hit were thinned out: in the full panel of roughly 83,000, 20% have a hit.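 Note: values are percent growth. 100 is the growth of untreated cells, values between 100 and 0 indicate rising inhibition; between -100 and 0 indicates cell death.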 Values without a mark were called inactive. Activity calls are given as the source filed them. How the source made its calls: active means growth percent below 10; inactive means the rest.

The results in this text go back to PubChem BioAssay (NCI).

What all share (assay): NCI-60 one-dose screen, 48 h (100 = growth as untreated, 0 = no growth, -100 = all killed)
What all share (conditions): 10 µM unless noted

The subject of assay [1] is HCT-15 colon.
Assay [2] deals with HT29 colon.
Assay [3] concerns SNB-75 CNS.
Assay [4] has as its system SNB-19 CNS.
In assay [5] the test system is U251 CNS.
Assay [6] deals with PC-3 prostate.
Assay [7] has as its system SK-MEL-5 melanoma.
Assay [8] concerns UACC-62 melanoma.
The subject of assay [9] is LOX IMVI melanoma.
In assay [10] the test system is SK-MEL-28 melanoma.

For the compound `Cc1c(C)c(C)c([N+](=O)[O-])c([N+](=O)[O-])c1C`, the growth in assay [1] was 94%; in assay [2] it was 102%; in assay [3], 111%; in [4], 95.4%; in [5] it was 101%; in [6] it was 84%. Moreover, the growth in [7] was 99.3%; in assay [8], 83.6%; in assay [9], 95.9%; in assay [10], 104%.
As for `O=C(CS)OCC(COC(=O)CS)(COC(=O)CS)COC(=O)CS`, the growth in assay [1] was 85%; in assay [2] it was 98.9%; in [3], 74.5%; in [4], 119%; in assay [5], 103%; in assay [6], 83.4%. Also, the growth was 102% in assay [7], 67.9% in assay [8], 70.5% in [9] and 90.1% in [10].
As to `CC(=O)c1cccc(Nc2ncnc3ccc(NC(=O)c4ccco4)cc23)c1`, the growth is 86.8% in assay [1]; 82.9% in assay [2]; 94.3% in assay [3]; 93.6% in assay [4]; 98.1% in assay [5]; 83.7% in [6]. In addition, the growth in assay [7] is 70.4%; in assay [8] it was 84.1%; in assay [9], 92.5%; in assay [10], 98.7%.
Consider `Oc1ccc(Cl)cc1-c1cc(-c2ccccc2Cl)[nH]n1`, for which the growth in assay [1] was 29.2%; in assay [2], 92.2%; in [3] it was 44.2%; in assay [4], 88%; in assay [5], 67%; in assay [6], 44.1%. Besides, the growth in assay [7] was 68.7%; in assay [8], 59.5%; in assay [9], 51.7%; in [10], 89.7%.
With `CCCc1n(Cc2ccc3ccccc3n2)cc[n+]1Cc1ccc2ccccc2n1`, the growth in [1] is 95.7%; in assay [2], 16.8%; in assay [3] it was 19.5%; in assay [4] it was 19.1%; in assay [5], 20.6%; in [6] it was 24.8%. For the same compound, the growth was -49% (active) in assay [7], 1.66% (active) in [8], 18% in assay [9] and 19.3% in [10].
As to `CCCCCCCCCC1=NC(C)(C)CN1C(C)(C)CO`, the growth in assay [1] is 82.2%; in assay [2], 49.2%; in assay [3] it was 102%; in assay [4] it was 92.1%; in [5], 82.6%; in [6], 83.8%. Also, the growth in assay [7] was 84%; in assay [8], 98.8%; in [9] it was 85.6%; in [10] it was 131%.
Regarding `O=C(Nc1ccc(Oc2ccc(Nc3nc4ccccc4s3)cc2)cc1)Nc1ccc(Cl)c(C(F)(F)F)c1`, the growth is 8.45% (active) in [1]; -10.9% (active) in [2]; 16.7% in assay [3]; 22.5% in assay [4]; 2.67% (active) in [5]; 3.08% (active) in assay [6]. Besides, the growth in assay [7] was -84.8% (active); in assay [8], 1.63% (active); in assay [9] it was -88.3% (active); in assay [10], 25.3%.
Turning to `Cc1c(O)c(=O)n(-c2ccccc2)n1C`, the growth in [1] was 92.7%; in assay [2], 103%; in assay [3], 98.3%; in assay [4], 106%; in assay [5] it was 105%; in [6], 92%. Besides, the growth in assay [7] is 110%; in [8], 98.7%; in assay [9], 105%; in assay [10], 111%.
For the compound `Cn1c(=O)c2c3c(oc2c2ccccc21)C(=O)c1ccccc1C3=O`, the growth in assay [1] was 85%; in assay [2] it was 73.7%; in assay [3], 64.4%; in assay [4], 93.3%; in assay [5], 90.2%; in assay [6], 64.4%. The growth in [7] is 76.9%; in assay [8], 77%; in assay [9] it was 76.6%; in [10], 112%.
For the compound `COc1ccc(Nc2ncnc3c2sc2nc(C)cc(C)c23)cc1`, the growth is 96% in assay [1]; 105% in assay [2]; 74.4% in [3]; 99.2% in [4]; 103% in assay [5]; 92.7% in assay [6]. Moreover, the growth in assay [7] is 99.8%; in assay [8], 100%; in assay [9], 96.7%; in [10], 105%.
Turning to `CCN(CC)Cc1cc(Nc2ccnc3cc(Cl)ccc23)cc(-c2ccc(Cl)cc2)c1O`, the growth in assay [1] was 25.2%; in assay [2], 22.7%; in assay [3], -35.9% (active); in assay [4], 32.8%; in assay [5], 0.662% (active); in assay [6], 25.2%. Moreover, the growth in assay [7] was -49.6% (active); in [8], 60.8%; in assay [9], 0.179% (active); in assay [10], 46%.
For `CSC(=S)N/N=C(\C)c1ccccn1`, the growth in assay [1] was 34.7%; in assay [2], 25.9%; in assay [3], 35.5%; in [4], 24.6%; in [5], 13.9%; in assay [6] it was 27%. The growth in assay [7] was -47.7% (active); in assay [8], -22.3% (active); in assay [9], 12.7%; in assay [10] it was 42.4%.
Take `Nc1nc(N)c2cc(CNc3ccc(Cl)c(Cl)c3)ccc2n1`: the growth in assay [1] was 9.76% (active); in [2], -75.2% (active); in assay [3], 40.1%; in assay [4], 31.5%; in assay [5], -78.1% (active); in [6] it was 22.5%. In addition, the growth in [7] is 15.4%; in assay [8] it was 21%; in assay [9], -54.8% (active); in assay [10], 60.1%.
